For some assays here: Entries with a potency or affinity are not part of this list.
What was measured:
Parameters in all cases: scale not given: direction of the effect not stated beside the values
[1] = target: Protein translocase subunit SecA (Escherichia coli (strain K12)) (UniProt P10408); experiment: Assay to Identify E. coli SecA ATPase Inhibitors; assay type: functional; details: 30 µM
[2] = target: T1, Ubiquitin-activating enzyme e1, putative (Leishmania donovani (strain BPK282A1)) (UniProt E9BSI1); experiment: Leishmania donovani Ubiquitin Activating Enzyme (LdE1); assay type: functional; details: 30 µM
T1 sequence (whole entry): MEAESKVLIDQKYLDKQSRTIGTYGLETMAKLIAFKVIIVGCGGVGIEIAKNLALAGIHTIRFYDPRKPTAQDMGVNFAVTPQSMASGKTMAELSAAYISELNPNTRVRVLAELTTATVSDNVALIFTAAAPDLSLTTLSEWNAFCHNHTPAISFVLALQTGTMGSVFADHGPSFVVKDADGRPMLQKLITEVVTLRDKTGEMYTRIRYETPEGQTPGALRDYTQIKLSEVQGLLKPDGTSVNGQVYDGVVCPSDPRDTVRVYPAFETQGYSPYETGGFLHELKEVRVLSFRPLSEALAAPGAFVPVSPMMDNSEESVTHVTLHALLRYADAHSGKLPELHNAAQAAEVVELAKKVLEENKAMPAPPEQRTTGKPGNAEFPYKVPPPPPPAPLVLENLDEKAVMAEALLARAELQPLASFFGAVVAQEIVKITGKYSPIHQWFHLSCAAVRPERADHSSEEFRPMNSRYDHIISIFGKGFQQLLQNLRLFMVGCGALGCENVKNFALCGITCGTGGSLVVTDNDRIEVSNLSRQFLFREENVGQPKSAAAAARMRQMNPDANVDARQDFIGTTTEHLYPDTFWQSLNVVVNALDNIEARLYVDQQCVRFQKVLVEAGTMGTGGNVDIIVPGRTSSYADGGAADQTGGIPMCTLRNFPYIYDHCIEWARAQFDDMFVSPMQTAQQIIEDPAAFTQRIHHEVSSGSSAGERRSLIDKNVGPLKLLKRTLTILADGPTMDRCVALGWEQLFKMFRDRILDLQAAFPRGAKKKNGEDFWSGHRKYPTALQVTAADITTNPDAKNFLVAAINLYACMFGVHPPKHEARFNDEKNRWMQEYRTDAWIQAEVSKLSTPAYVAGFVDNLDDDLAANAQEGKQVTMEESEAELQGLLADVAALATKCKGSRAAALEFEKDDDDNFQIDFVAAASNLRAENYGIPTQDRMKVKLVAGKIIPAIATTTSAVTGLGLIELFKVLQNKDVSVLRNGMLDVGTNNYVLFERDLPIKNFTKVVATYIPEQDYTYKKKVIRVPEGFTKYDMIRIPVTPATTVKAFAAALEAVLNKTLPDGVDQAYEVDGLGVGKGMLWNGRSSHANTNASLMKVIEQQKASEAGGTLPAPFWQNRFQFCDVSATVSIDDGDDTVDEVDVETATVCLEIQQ

[3] = target: Sialic acid-binding Ig-like lectin 9 (Homo sapiens) (UniProt Q9Y336); experiment: Hs-Siglec9 ALPHAscreen SOP 20170721; details: 10 µM
[4] = system: Trypanosoma cruzi; experiment: Trypanosoma cruzi phosphomannomutase and mannose-1-phosphate guanylyltransferase assay; assay type: functional; details: 10 µM
[5] = target: T2, Arginase-2, mitochondrial (Homo sapiens) (UniProt P78540); experiment: in vitro enzyme assay to detect the production of urea directly proportional to the activity of Arginase II; assay type: functional; details: 33.3 µM; note: in the data most compounds retested in dose-response had high values
T2 sequence (whole entry): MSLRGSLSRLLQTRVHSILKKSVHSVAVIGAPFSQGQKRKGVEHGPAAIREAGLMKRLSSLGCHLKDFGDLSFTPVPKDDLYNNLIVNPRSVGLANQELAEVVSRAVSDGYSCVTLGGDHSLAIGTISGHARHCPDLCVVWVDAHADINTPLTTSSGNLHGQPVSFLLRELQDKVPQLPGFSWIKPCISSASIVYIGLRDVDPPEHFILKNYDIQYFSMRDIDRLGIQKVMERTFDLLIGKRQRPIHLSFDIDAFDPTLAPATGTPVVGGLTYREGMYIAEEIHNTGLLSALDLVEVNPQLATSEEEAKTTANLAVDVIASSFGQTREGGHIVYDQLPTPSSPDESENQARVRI

[6] = target: T3, Proteasome subunit beta (Trypanosoma cruzi) (UniProt O96673); experiment: Trypanosoma cruzi proteasome chymotrypsin-like activity (TcProtChymo) assay.; note: in the data most compounds retested in dose-response had high values; assay type: functional; details: 9.37 µM
T3 sequence (whole entry): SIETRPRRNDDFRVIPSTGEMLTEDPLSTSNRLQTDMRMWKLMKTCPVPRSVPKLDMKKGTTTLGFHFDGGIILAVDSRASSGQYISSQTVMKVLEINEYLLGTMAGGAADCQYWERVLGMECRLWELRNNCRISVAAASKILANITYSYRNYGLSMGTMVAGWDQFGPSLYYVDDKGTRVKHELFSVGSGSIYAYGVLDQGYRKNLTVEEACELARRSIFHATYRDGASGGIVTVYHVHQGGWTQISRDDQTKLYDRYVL

[7] = organism: Homo sapiens; experiment: To identify inhibition of the IFN signalling (Jak-Stat) pathway via expression of an eGFP reporter gene under the control of an IFN-stimulated response element (ISRE) containing MxA promoter.; assay type: functional; details: 30 µM
[8] = target: T4, Tyrosyl-tRNA synthetase, putative (Trypanosoma cruzi (strain CL Brener)) (UniProt Q4DSP6); experiment: Trypanosoma cruzi tyrosyl tRNA synthetase (TcYRS) _High Tyrosine SOP; assay type: functional; details: 30 µM; note: in the data most compounds retested in dose-response had high values
T4 sequence (whole entry): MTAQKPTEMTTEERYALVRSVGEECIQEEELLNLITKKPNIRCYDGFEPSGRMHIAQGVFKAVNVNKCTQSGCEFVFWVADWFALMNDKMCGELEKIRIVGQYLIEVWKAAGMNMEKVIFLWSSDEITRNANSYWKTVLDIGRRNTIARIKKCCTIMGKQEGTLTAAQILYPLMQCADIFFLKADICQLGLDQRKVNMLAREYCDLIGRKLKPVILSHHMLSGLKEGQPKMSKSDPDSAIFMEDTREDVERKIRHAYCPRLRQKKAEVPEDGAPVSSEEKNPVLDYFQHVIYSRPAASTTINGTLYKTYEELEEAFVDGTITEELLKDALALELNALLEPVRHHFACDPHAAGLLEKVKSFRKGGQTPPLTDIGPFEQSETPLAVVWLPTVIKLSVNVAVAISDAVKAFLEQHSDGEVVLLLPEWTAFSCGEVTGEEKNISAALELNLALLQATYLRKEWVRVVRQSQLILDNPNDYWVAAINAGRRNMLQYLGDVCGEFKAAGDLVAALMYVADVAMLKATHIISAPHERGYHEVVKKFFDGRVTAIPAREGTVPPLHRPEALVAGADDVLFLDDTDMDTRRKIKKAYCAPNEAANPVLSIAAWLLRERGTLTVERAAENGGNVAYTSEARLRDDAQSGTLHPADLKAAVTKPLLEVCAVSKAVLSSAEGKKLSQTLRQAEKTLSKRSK

[9] = target: T4, Tyrosyl-tRNA synthetase, putative (Trypanosoma cruzi (strain CL Brener)); experiment: Trypanosoma cruzi tyrosyl tRNA synthetase (TcYRS) SOP; assay type: functional; details: 30 µM
[10] = target: Chromo domain-containing protein 1 (Saccharomyces cerevisiae (strain ATCC 204508 / S288c) (Baker's yeast)) (UniProt P32657); experiment: ScCHD-1 Enzyme Inhibition Assay; assay type: functional; details: 30 µM; note: in the data most compounds retested in dose-response had high values
Chain of Chromo domain-containing protein 1 (Saccharomyces cerevisiae (strain ATCC 204508 / S288c) (Baker's yeast)) (P32657 whole entry, the tested form may be a part): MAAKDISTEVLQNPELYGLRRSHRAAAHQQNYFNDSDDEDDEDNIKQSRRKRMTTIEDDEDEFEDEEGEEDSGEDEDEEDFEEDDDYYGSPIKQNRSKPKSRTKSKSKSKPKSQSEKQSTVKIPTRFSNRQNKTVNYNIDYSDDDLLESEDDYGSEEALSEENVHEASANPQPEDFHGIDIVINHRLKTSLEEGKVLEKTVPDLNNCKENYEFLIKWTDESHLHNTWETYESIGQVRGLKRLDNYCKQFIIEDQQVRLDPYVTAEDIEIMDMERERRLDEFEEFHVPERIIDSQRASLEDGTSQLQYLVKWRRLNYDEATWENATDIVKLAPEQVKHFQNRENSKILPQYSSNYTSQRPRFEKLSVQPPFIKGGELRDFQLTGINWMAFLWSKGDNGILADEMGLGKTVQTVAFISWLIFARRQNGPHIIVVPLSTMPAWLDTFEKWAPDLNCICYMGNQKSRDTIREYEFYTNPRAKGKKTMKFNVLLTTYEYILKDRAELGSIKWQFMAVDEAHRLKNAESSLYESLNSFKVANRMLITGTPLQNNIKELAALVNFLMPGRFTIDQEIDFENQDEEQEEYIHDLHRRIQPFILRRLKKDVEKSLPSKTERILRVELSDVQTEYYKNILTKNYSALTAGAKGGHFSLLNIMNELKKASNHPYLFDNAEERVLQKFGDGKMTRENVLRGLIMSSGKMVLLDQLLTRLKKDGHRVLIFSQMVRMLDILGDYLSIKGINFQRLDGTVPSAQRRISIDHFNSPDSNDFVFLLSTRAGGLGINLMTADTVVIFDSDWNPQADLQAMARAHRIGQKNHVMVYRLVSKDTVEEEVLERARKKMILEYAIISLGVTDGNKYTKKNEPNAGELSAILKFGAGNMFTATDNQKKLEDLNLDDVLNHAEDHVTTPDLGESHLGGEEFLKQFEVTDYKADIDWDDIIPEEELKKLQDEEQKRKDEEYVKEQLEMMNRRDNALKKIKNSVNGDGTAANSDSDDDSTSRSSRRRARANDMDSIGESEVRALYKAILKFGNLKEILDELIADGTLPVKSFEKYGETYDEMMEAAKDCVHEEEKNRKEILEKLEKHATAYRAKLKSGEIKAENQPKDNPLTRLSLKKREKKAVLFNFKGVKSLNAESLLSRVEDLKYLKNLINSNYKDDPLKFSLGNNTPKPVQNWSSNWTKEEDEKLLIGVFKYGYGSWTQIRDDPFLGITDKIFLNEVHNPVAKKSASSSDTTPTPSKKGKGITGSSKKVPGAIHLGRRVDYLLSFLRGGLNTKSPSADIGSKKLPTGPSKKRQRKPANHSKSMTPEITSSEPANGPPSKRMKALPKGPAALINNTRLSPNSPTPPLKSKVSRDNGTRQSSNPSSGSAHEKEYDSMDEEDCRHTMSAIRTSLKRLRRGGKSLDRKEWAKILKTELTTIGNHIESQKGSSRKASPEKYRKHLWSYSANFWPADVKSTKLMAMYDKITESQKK

Chain of Sialic acid-binding Ig-like lectin 9 (Homo sapiens) (Q9Y336 whole entry): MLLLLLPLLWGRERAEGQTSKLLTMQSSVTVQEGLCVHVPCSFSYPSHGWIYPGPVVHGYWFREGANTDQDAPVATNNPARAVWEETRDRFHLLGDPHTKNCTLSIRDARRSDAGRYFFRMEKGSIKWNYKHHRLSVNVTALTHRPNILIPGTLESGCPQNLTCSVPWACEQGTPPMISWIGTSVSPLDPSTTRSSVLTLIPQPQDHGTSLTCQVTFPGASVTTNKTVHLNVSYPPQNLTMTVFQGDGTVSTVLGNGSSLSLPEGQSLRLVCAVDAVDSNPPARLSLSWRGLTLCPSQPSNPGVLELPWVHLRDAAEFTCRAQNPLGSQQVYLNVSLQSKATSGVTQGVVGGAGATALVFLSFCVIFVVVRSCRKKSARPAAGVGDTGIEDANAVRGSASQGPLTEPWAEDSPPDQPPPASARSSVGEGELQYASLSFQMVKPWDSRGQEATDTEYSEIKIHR
Chain of Protein translocase subunit SecA (Escherichia coli (strain K12)) (P10408 whole entry): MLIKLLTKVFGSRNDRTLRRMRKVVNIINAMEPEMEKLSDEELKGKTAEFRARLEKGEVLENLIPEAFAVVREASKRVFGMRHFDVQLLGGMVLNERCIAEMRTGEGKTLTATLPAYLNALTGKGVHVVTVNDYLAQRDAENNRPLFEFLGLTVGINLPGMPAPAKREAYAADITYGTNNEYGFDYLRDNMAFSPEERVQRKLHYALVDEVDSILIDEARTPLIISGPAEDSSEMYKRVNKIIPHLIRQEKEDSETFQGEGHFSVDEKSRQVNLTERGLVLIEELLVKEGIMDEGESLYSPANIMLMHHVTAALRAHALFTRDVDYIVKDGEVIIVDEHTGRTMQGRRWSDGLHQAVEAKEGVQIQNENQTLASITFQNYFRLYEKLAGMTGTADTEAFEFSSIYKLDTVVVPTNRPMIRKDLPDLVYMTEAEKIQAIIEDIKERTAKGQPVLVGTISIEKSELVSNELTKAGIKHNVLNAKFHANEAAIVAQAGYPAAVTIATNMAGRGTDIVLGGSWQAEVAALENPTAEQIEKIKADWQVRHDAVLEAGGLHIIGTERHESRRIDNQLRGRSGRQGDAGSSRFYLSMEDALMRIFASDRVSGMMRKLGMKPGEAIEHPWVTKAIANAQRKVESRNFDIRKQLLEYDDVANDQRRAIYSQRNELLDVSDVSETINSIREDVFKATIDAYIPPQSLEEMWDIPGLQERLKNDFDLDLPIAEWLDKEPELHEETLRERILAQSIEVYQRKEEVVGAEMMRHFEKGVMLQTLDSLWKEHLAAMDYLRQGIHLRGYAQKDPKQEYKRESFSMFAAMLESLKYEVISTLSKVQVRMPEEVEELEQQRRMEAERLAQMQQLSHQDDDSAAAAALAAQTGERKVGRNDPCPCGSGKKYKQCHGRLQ

SMILES	Percent Effect [1]	Percent Effect [2]	Percent Effect [3]	Percent Effect [4]	Percent Effect [5]	Percent Effect [6]	Percent Effect [7]	Percent Effect [8]	Percent Effect [9]	Percent Effect [10]
CC(C)n1ccnc1CN1CCCN(C(=O)c2cccnc2O)CC1	-4.65%	15.4%	-20.6%	5.54%	1.64%	14.9%	-7.69%	10.1%	22.9%	-5.81%
Cn1c(Cn2cccn2)nnc1C1CCCN(c2ccncc2F)C1 (stereo not given)	-3.83%	10.8%	2.04%	-2.62%	0.35%	12%	27.1%	2.66%	12.2%	0.18%
COc1ccccc1OCC(=O)NS(=O)(=O)c1ccc(C)s1	-1.64%	5.2%	0.674%	-0.746%	7.58%	6.49%	5.05%	0.98%	16.5%	-3.45%
CCn1c(CN2CCCC2)nnc1C1CCN(Cc2ccc(C)o2)CC1	-1.86%	0%	4.03%	6.89%	13.6%	13.9%	2.8%	6.92%	19.5%	-6.17%
c1cnn(CC2CN(Cc3noc(C4CC4)n3)CCO2)c1 (stereo not given)	-9.46%	16%	4.59%	1.81%	-3.1%	10.8%	7.98%	3.68%	7.69%	-6.72%
CCc1n[nH]c(C2CN(C(=O)c3ncoc3C(C)C)CCO2)n1 (stereo not given)	1.99%	15.6%	8.33%	-0.746%	-2.25%	2.46%	17.6%	2.94%	18.8%	-8.96%
O=C1COC2(COCCN(Cc3ccsc3)C2)CN1c1ccc(F)cc1 (stereo not given)	-4.18%	1.3%	13.2%	-5.36%	1.22%	10.3%	-0.829%	4.74%	7.69%	-1.9%
CN1CCCC2(CCN(C(=O)CCn3cncn3)C2)C1=O (stereo not given)	-9.37%	2.7%	4.1%	4.17%	5.94%	12%	-0.496%	4.79%	19.5%	-0.366%
Cc1nc(COC[C@@H]2CCC[C@@]23CNCCO3)cs1	-4.17%	6.49%	-6%	-4.19%	4.05%	13%	8.21%	6.84%	2.56%	-5.3%
CCc1nc(CN(C)C2CCN(CCc3ccccn3)C2)no1 (stereo not given)	-0.239%	21.3%	-5.99%	4.02%	-3.55%	22.8%	12.5%	6.84%	15.4%	-14.1%
O=C(CN1CCCC(c2ccc(C(=O)O)cc2)C1)NC1CC1 (stereo not given)	-9.44%	5.41%	8.6%	7.08%	8.04%	1.2%	-14.3%	6.92%	12.2%	-1.84%
COCC(=O)N1CCC2(CC1)CCN(Cc1ccccn1)C2=O	-4.26%	-3.9%	-5.87%	-2.24%	-3.64%	1.5%	-7.24%	-2.63%	-5.13%	0.829%
O=C(c1ccno1)N1CCC2(CC1)C(=O)N(CC1CC1)c1ccccc12	-0.905%	-29.9%	-1.46%	-0.75%	3.2%	3%	5.14%	1.93%	0%	-3.48%
O=C1NC2(CCN(Cc3cccnc3)CC2)CC1c1ccncc1 (stereo not given)	-3.31%	6.49%	-5.51%	-7.69%	-0.405%	19%	-18.7%	1.58%	10.3%	4.74%
Cn1c(C2CC2)nc2c1CCN(CCS(=O)(=O)c1ccccc1)C2	-3.66%	-5.33%	1.61%	5.22%	0%	-2.46%	3.62%	0.526%	0%	-4.67%
CCOCC1CN(S(C)(=O)=O)Cc2cnn(CC3CCOCC3)c21 (stereo not given)	-3.9%	1.3%	-0.726%	-5.94%	-5.26%	10.5%	0.606%	3.68%	12.8%	-2.94%
CN1CC(=O)N(c2cnn(C)c2)CC12CCN(C(=O)c1ccsc1)C2 (stereo not given)	-5.41%	1.3%	3.75%	-6.13%	2.43%	6.27%	-0.162%	2.63%	2.56%	-2.51%
CCN(C)c1ncnc2c1CCN(Cc1ccc(OC)cc1)CC2	-4.72%	6.49%	-9.08%	-2.04%	2.43%	13.5%	25.4%	0.526%	7.69%	-4.67%
Cc1cc(C)n(CC2CCCCN2C(=O)c2cnn(C)c2)n1 (stereo not given)	-5.83%	8%	1.34%	-5.22%	-2.22%	6.02%	5.12%	-0.526%	2.56%	-0.708%
O=C(C1CCOCC1)N1CC[C@H]2C[C@@H](c3ccncn3)O[C@@H]2C1	-7.3%	3.9%	2.39%	5.55%	-6.48%	13.7%	-13.3%	3.68%	15.4%	25.1%
Cc1ccc(CN2CCCn3c(nc(Cn4cncn4)cc3=O)C2)s1	-8.68%	11.7%	-3.78%	2.43%	-1.22%	7.5%	-3.95%	4.74%	12.8%	-1.68%
Cn1nc2c(cc1=O)CN(Cc1nnc(-c3ccc(F)cc3)o1)CC2	-0.335%	7.69%	-9.64%	-6.48%	7.79%	6.23%	30.1%	0.478%	6.02%	-4.76%
Cn1cc(CN2CCOCC3(C2)CN(c2ccccc2)C(=O)CO3)cn1 (stereo not given)	-5.71%	9.09%	-4.81%	-1.85%	0%	5.03%	-7.25%	6.84%	10.3%	-1.15%
